We go through 14 molecules from PubChem BioAssay.

Each structure is given as a SMILES string. Activity calls are given as the source filed them.

A short description of test [1]: anti-His antibody binders, primary screen, artefact control for SMM control protein annotation, biochemical, small-molecule microarray, 635 nm fluorescence (AID 1128).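 Further: score merges feature fluorescence with signal-to-noise for each printed compound spot.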 Conditions: anti-His Alexa647 antibody binding, higher = more signal.
Test [2] concerns Human papillomavirus type 1a E7 protein (residues 1-88). In words: HPV1a E7 small-molecule binders, primary screen, biochemical, small-molecule microarray, residues 1-88, 635 nm (AID 1129). Conditions: small-molecule microarray binding, fluorescence 635 nm; higher = more signal.
The target in test [3] is Focal adhesion kinase 1 (Homo sapiens) (UniProt Q05397). In words: small-molecule microarray binders of FAK, primary screen, biochemical, 635/667 nm fluorescence, BSA, DTT (AID 1130).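 Further: composite of spot emission at 667 nm and signal to noise over triplicate slides.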 Conditions: PTK2 binding, 635 nm fluorescence, higher = more signal.
In test [4] the test system is Fibrinogen (Alexa647-labelled). Kind of test: fibrinogen binders on compound microarrays, profiling panel, artefact control for SMM control-protein annotation, biochemical, small-molecule microarray, 635/667 nm fluorescence (AID 1131).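 Further: z-score merges 667 nm fluorescence with per-spot signal-to-noise over triplicate slides.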 Conditions: fibrinogen-A647 binding fluorescence, higher = more signal.
Test [5] concerns the target Follistatin (Homo sapiens) (UniProt P19883). Kind of test: follistatin binders on small-molecule microarrays, primary screen, biochemical, small-molecule microarray, 635/667 nm fluorescence (AID 1132). The conditions noted are these: FST binding, 635 nm fluorescence, higher = more signal.
The target of test [6] is Fibroblast growth factor 2 (Homo sapiens) (UniProt P09038). In words: FGF2 binders on small-molecule microarrays, primary screen, biochemical, small-molecule microarray, 635/667 nm fluorescence (AID 1133). The conditions noted are these: small-molecule microarray binding, FGF2, fluorescence 635/667; higher = more signal.
Test [7] can be described thus: mitochondrial membrane potential change in A549 cells, profiling panel, cell-based, JC-1 fluorescence, basal, 24 h, 100 nL (AID 1138).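 Further: A549 lung adenocarcinoma cells under basal conditions with no added stimulus; test concentration not given here.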 Conditions: higher = more signal.
The subject of a further test is Lefty1. In words: Lefty1 binders on small-molecule microarrays, primary screen, biochemical, small-molecule microarray, 635/667 nm fluorescence (AID 1139). The conditions noted are these: small-molecule microarray binding, fluorescence 635/667; higher = more signal.
The test system of test [8] is wheat germ agglutinin (Triticum aestivum), Alexa647-labelled. In words: wheat germ agglutinin binders on compound microarrays, profiling panel, artefact control for SMM control-protein annotation, biochemical, small-molecule microarray, 635/667 nm fluorescence (AID 1140).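 Further: score merges 667 nm feature emission with signal to noise over triplicate slides.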 The conditions noted are these: WGA-A647 binding, 635 nm fluorescence, higher = more signal.
The target of test [9] is Luciferin 4-monooxygenase (Photinus pyralis) (UniProt P08659). In words: firefly luciferase enzyme inhibitors, primary screen, biochemical, luminescence, purified enzyme, 2006 set (AID 1141).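 Further: cell-free assay with purified firefly luciferase at 100 ng per well in PBS; test concentration not given here.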 The conditions noted are these: SteadyGlo luminescence, 30 min, higher = more signal, called active from +8 up or from −8 down.
Sequence of Luciferin 4-monooxygenase (Photinus pyralis) (P08659 whole entry, looked up): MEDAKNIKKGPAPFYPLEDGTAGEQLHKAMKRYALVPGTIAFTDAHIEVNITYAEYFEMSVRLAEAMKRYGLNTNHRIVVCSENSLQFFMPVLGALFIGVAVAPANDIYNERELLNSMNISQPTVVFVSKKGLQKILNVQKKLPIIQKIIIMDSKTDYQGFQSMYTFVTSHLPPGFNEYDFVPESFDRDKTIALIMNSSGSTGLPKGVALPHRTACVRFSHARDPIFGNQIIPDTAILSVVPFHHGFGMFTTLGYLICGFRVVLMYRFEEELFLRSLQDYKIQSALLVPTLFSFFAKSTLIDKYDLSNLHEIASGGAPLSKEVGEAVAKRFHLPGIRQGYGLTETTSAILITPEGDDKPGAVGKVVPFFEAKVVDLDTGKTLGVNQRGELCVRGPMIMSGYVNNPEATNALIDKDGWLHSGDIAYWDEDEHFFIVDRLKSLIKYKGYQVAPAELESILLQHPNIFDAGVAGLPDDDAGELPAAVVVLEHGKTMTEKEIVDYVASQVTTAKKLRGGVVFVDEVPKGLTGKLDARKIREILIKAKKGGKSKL

Sequence of Fibroblast growth factor 2 (Homo sapiens) (P09038 whole entry, looked up): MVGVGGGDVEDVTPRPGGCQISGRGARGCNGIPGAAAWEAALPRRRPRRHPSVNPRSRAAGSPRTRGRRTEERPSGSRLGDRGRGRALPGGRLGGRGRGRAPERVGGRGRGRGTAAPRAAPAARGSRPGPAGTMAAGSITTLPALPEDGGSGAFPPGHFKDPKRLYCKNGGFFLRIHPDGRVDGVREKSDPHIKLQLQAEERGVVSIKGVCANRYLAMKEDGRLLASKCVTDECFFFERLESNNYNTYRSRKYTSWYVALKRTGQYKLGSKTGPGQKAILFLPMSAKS
Sequence of Focal adhesion kinase 1 (Homo sapiens) (Q05397 whole entry, looked up): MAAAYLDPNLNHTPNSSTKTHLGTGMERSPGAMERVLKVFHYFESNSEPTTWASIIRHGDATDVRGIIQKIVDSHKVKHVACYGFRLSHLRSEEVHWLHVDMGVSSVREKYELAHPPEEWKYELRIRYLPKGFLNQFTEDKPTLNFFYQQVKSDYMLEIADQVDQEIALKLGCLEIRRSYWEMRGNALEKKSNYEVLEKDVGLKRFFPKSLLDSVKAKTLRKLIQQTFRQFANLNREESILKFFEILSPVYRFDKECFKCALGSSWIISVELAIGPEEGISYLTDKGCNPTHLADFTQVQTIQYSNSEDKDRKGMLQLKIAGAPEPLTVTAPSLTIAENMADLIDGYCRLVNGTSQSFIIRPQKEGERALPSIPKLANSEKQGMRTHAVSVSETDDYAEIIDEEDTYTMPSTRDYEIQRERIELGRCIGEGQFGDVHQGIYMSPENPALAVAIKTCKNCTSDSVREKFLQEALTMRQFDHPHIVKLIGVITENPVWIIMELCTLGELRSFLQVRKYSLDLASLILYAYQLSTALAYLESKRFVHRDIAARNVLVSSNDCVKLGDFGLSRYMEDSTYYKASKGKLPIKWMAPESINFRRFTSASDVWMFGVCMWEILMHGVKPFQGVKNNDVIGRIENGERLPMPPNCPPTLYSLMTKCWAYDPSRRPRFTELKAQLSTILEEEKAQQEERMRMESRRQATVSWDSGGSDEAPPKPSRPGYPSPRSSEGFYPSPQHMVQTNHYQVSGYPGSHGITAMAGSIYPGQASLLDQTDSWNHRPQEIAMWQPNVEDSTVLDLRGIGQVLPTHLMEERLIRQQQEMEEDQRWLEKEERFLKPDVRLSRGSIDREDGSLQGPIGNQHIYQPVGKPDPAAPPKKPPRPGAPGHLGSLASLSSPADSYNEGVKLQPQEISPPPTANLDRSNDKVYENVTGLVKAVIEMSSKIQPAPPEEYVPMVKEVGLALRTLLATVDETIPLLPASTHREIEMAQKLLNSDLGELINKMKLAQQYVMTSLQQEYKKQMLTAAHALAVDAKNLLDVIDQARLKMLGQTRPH
Sequence of Follistatin (Homo sapiens) (P19883 whole entry, looked up): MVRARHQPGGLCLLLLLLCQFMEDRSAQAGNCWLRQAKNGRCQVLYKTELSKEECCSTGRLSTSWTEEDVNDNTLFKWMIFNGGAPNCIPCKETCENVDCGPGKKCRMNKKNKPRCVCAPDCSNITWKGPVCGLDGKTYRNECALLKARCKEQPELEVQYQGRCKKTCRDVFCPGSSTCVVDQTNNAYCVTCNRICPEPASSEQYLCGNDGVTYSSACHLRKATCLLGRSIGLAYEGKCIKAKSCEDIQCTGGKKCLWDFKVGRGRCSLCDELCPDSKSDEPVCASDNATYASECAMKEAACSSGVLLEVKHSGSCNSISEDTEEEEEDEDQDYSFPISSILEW

As to `O=C(NCCN1CCOCC1)[C@@H]1c2ccccc2C(=O)N(Cc2ccccc2)[C@H]1c1ccc(CO)cc1`, the composite z-score was -0.87 in test [1]; -0.611 in test [2]; -0.668 in test [3]; 0.143 in [4]; 0.321 in test [5]; -0.447 in test [6]. The composite z-score with Lefty1 is -0.665; in test [8], -0.3. Further, the z-score in [7] was 0.829; in [9] it was 1.36 (inactive).

Take `CN(C)CCCNC(=O)[C@@H]1c2ccccc2C(=O)N(C2CCCCC2)[C@H]1c1ccc(CO)cc1`: the composite z-score was 2.58 in [1]; 1.24 in [2]; -0.0457 in test [3]; 0.508 in test [4]; 1.35 in test [5]; 1.3 in [6]. Further, the composite z-score with Lefty1 was 1.04; in test [8], 0.277. Moreover, the z-score was 0.494 in [7] and 0.876 (inactive) in test [9].

With `CC(C)C[C@@H]1NC(=O)[C@H]2C[C@@H](C(=O)NCCCCCN)[C@@H](c3cccc(OCCO)c3)N2C1=O`, the composite z-score in test [1] is 1.22; in test [2] it was 0.334; in test [3] it was -0.0639; in test [4], 0.133; in [5] it was -0.214; in test [6], 0.181. In addition, the composite z-score is -0.813 in the test with Lefty1 and 0.817 in test [8]. The z-score in [7] is 0.34; in [9], -1.07 (inactive).

`COc1cc2c(cc1OC)CN(C(=O)[C@@H]1[C@H]3C(=O)O[C@H](c4ccccc4)[C@H](c4ccccc4)N3[C@H](c3ccc(O)cc3)[C@@]13C(=O)Nc1ccc(C#CCCO)cc13)CC2`: the composite z-score came to 0.388 in test [1]; 0.989 in [2]; 0.584 in test [3]; 0.876 in test [4]; 1.11 in test [5]; 1.24 in [6]. Moreover, the composite z-score stood at 0.945 with Lefty1 and 0.7 in test [8]. Also, the results for the z-score in test [7] and in test [9] were -1.2 and 0.372 (inactive), respectively.

As to `CCOC(=O)C1=C[C@@H](C(C)(C)C)N(S(=O)(=O)c2ccc(C)cc2)[C@H]1c1cccc(Cl)c1`, the composite z-score in test [1] was determined as 1.07; in [2], 1.22; in test [3], 2.77; in [4], 0.862; in test [5] it was 0.677; in [6], 0.556. The composite z-score with Lefty1 is 1.26; in test [8], 1.01. Also, the figures for the z-score in [7] and in test [9] were 2.42 and 1.24 (inactive), respectively.

With `O=C(CS)NCCCCCNC(=O)[C@@H]1C[C@@H]2C(=O)N[C@@H](Cc3ccccc3)C(=O)N2[C@@H]1c1cccc(OCCO)c1`, the composite z-score is 0.768 in [1]; 1.24 in [2]; 0.334 in [3]; 0.284 in test [4]; 1.39 in test [5]; 1.6 in test [6]. The composite z-score in the test on Lefty1 turned out to be 0.4; in test [8], 0.288. Also, the z-score in test [7] was 0.296; in test [9], -1.97 (inactive).

In the case of `C=C(/C(=C/C[C@H](OC(=O)c1ccncc1)c1cccc(OCCO)c1)c1cnc2ccccc2c1)C(C)C`, the composite z-score in [1] turned out to be 0.291; in [2], 0.952; in test [3], 0.807; in test [4], 0.247; in test [5], 1.46; in [6], 1.85. Besides, the composite z-score in the test with Lefty1 was found to be 1.6; in test [8], 1.33. In addition, the z-score was 0.945 in [7] and -0.799 (inactive) in test [9].

As to `[N-]=[N+]=NCc1ccccc1[C@H]1OC(c2ccc(OCCCO)cc2)=N[C@@]1(Cc1ccccc1)C(=O)NCCN1CCOCC1`, the composite z-score in test [1] stood at 2.04; in [2], 1.26; in test [3], 0.514; in test [4], 0.915; in test [5], 1.33; in test [6] it was 1.63. The composite z-score in the test with Lefty1 turned out to be 0.332; in test [8], 0.531. For the same molecule, the z-score in test [7] was 1.87; in test [9], -3.29 (inactive).

Consider `COC(=O)[C@@]1(Cc2ccccc2)[C@H]2c3cc(C(=O)N4CCCC4)n(CCSCCO)c3C[C@H]2CN1C(=O)c1ccccc1`, for which the composite z-score worked out at 2.38 in [1]; 1.21 in test [2]; 0.776 in test [3]; 0.975 in test [4]; 0.337 in [5]; 0.101 in test [6]. In addition, the composite z-score came out at 0.0341 with Lefty1 and 0.844 in test [8]. Further, the figures for the z-score in test [7] and in test [9] were 0.451 and 0.103 (inactive), respectively.

For the molecule `COc1ccc(C#Cc2ccc3c(c2)[C@]2(C(=O)N3)[C@H](C(=O)Nc3nc4ccccc4s3)[C@H]3C(=O)O[C@H](c4ccccc4)[C@H](c4ccccc4)N3[C@@H]2c2ccccc2OCCO)cc1`, the composite z-score in [1] came to 0.395; in test [2] it was 1.1; in test [3], 0.446; in test [4], 0.969; in [5] it was 1.16; in test [6], 0.0821. Besides, the composite z-score in the test with Lefty1 worked out at 0.262; in test [8], 0.371. The z-score is -1.98 in [7] and -0.364 (inactive) in test [9].

On to `Nc1cc(Br)ccc1C(=O)O`, for which the composite z-score in [1] was 1.28; in test [2], 0.319; in test [3], 0.5; in test [4], 0.777; in test [5], 0.181; in [6] it was 0.372. Moreover, the results for the composite z-score (with Lefty1; in test [8]) were -0.0916 and 0.863, respectively. Moreover, the figures for the z-score in test [7] and in [9] were 1.28 and -1.1 (inactive), respectively.

Regarding `O=C1[C@@]23C=C(Br)[C@H](C[C@@H]2COC3)[C@@]12CO2`, the composite z-score amounted to 0.192 in test [1]; 0.247 in test [2]; 0.0493 in test [3]; 0.161 in [4]; 0.397 in test [5]; 0.423 in test [6]. Besides, the composite z-score in the test with Lefty1 amounted to 0.414; in test [8], 0.0439. Further, the z-score in [7] is -0.0605; in test [9], 0.44 (inactive).

As to `Cc1ccccc1C(O)C1C=CC2C(=O)NC(=O)C2N1Nc1ccc(Cl)cc1Cl` (stereo not given), the composite z-score was 0.817 in [1]; 1.18 in [2]; 0.276 in test [3]; 0.866 in [4]; 0.802 in test [5]; -0.344 in test [6]. In addition, the figures for the composite z-score (in the test with Lefty1; in test [8]) were 0.518 and 0.951, respectively. Further, the z-score in [7] was -1.06; in [9], -1.08 (inactive).

On to `C=C[C@@H](C)[C@H](O)c1ccc(OCCO)cc1`, for which the composite z-score in test [1] was 0.0123; in test [2], -0.535; in [3], -0.232; in test [4] it was -1.82; in test [5], -0.808; in [6] it was -0.994. In addition, the composite z-score was -1.19 in the test with Lefty1 and -0.858 in test [8]. In addition, the z-score in [7] is 0.41; in test [9] it was -15.8 (active).
